# Measured values reported in the supplement of paper PMC6555819.
# Experiments:
# Assay in all cases: PBM binding z-score (relative to random genomic background probes); higher = stronger binding; sequences stand for … in GC…GCGATTGACAGCGTAGAATGAAGG
# [1] = test system: PPARg:RXRa DBDmut IVT, anti-RXR (DBD mutation: RXRa K156A/R161A, NR concentration 270 nM, RXRa partner concentration 90 nM)
# Method in brief: (§1)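 Scanned fluorescence from custom Agilent 4×180K protein-binding microarrays was regression-normalized. Binding z-scores use random background probes as reference. Ligand-free nuclear receptor dimers were incubated on the arrays for 1 h and detected with antibodies against each partner (one per run).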
# [2] = test system: PPARg:RXRa IVT, anti-PPARg (NR concentration 270 nM, RXRa partner concentration 90 nM)
# Method in brief: as §1
# [3] = test system: PPARg DBDmut:RXRa IVT, anti-PPARg (DBD mutation: PPARg1 K132A/R137A, NR concentration 270 nM, RXRa partner concentration 90 nM)
# Method in brief: as §1
# [4] = test system: PPARg DBDmut IVT, anti-PPARg (DBD mutation: PPARg1 K132A/R137A, NR concentration 270 nM)
# Method in brief: as §1
# [5] = test system: PPARg homodimer (NR concentration 180 nM)
# Method in brief: as §1
# [6] = test system: PXR:RXRa (NR concentration 270 nM, RXRa partner concentration 90 nM)
# Method in brief: as §1
# [7] = test system: PXR homodimer (NR concentration 270 nM)
# Method in brief: as §1
# [8] = test system: RARa:RXR (NR concentration 270 nM, RXRa partner concentration 90 nM)
# Method in brief: as §1
# [9] = test system: RARa homodimer (NR concentration 270 nM)
# Method in brief: as §1
# [10] = test system: RARb:RXRa (NR concentration 270 nM, RXRa partner concentration 90 nM)
# Method in brief: as §1
sequence,measurement,setting,value
GATACAGGGTCAGCTAGAGGCCATAGTATGGAAA,PBM binding z-score,[1],0.981
same,PBM binding z-score,[2],2.33
same,PBM binding z-score,[3],0.47
same,PBM binding z-score,[4],-0.0794
same,PBM binding z-score,[5],2.26
same,PBM binding z-score,[6],3.96
same,PBM binding z-score,[7],0.241
same,PBM binding z-score,[8],4.62
same,PBM binding z-score,[9],0.222
same,PBM binding z-score,[10],4.15
TCTAGTTGGTCACGGAGGTTACACACGACGGGTA,PBM binding z-score,[1],2.33
same,PBM binding z-score,[2],2.95
same,PBM binding z-score,[3],0.625
same,PBM binding z-score,[4],0.671
same,PBM binding z-score,[5],1.64
same,PBM binding z-score,[6],1.53
same,PBM binding z-score,[7],0.58
same,PBM binding z-score,[8],1.77
same,PBM binding z-score,[9],0.623
same,PBM binding z-score,[10],2.42
TCTAATTGGTCACGGAGGTCACACACGACGGGTA,PBM binding z-score,[1],2.78
same,PBM binding z-score,[2],4.04
same,PBM binding z-score,[3],1.67
same,PBM binding z-score,[4],1.69
same,PBM binding z-score,[5],3.37
same,PBM binding z-score,[6],4.81
same,PBM binding z-score,[7],1.7
same,PBM binding z-score,[8],4.76
same,PBM binding z-score,[9],2.23
same,PBM binding z-score,[10],4.2
CCAGACAGGTGAAGGGTAACTCAGTCTGGTACGC,PBM binding z-score,[1],0.998
same,PBM binding z-score,[2],1.9
same,PBM binding z-score,[3],-0.966
same,PBM binding z-score,[4],-0.622
same,PBM binding z-score,[5],0.674
same,PBM binding z-score,[6],-0.0608
same,PBM binding z-score,[7],-0.0922
same,PBM binding z-score,[8],0.0219
same,PBM binding z-score,[9],-0.195
same,PBM binding z-score,[10],1.04
GCTATTAGTTGAAAGGGCAACTGAATGATTCTCG,PBM binding z-score,[1],0.54
same,PBM binding z-score,[2],1.04
same,PBM binding z-score,[3],0.18
same,PBM binding z-score,[4],0.595
same,PBM binding z-score,[5],1.34
same,PBM binding z-score,[6],0.933
same,PBM binding z-score,[7],0.252
same,PBM binding z-score,[8],1.68
same,PBM binding z-score,[9],0.584
same,PBM binding z-score,[10],2.1
CGAACTAGGTCAAGGACCGTGAATCTCCGCACGC,PBM binding z-score,[1],7.68
same,PBM binding z-score,[2],8.18
same,PBM binding z-score,[3],4.94
same,PBM binding z-score,[4],0.945
same,PBM binding z-score,[5],0.756
same,PBM binding z-score,[6],0.773
same,PBM binding z-score,[7],-0.365
same,PBM binding z-score,[8],1.63
same,PBM binding z-score,[9],-0.219
same,PBM binding z-score,[10],3.8
CTACCAAGGTGACCAAGGTCGTTGATTACTATTC,PBM binding z-score,[1],1.56
same,PBM binding z-score,[2],2.32
same,PBM binding z-score,[3],-0.302
same,PBM binding z-score,[4],-0.385
same,PBM binding z-score,[5],0.966
same,PBM binding z-score,[6],2.3
same,PBM binding z-score,[7],1.04
same,PBM binding z-score,[8],2.16
same,PBM binding z-score,[9],-0.214
same,PBM binding z-score,[10],1.65
CTCGAAAGTTCGGTTGAGGTGAGTATACGGATAA,PBM binding z-score,[1],-0.462
same,PBM binding z-score,[2],0.288
same,PBM binding z-score,[3],-0.142
same,PBM binding z-score,[4],0.0612
same,PBM binding z-score,[5],0.083
same,PBM binding z-score,[6],1.14
same,PBM binding z-score,[7],0.236
same,PBM binding z-score,[8],1.8
same,PBM binding z-score,[9],-0.11
same,PBM binding z-score,[10],1.55
AATACAGGGTCACTCGGCCAGAGTAGGTACGAAT,PBM binding z-score,[1],3.09
same,PBM binding z-score,[2],5.09
same,PBM binding z-score,[3],2.08
same,PBM binding z-score,[4],1.63
same,PBM binding z-score,[5],2.92
same,PBM binding z-score,[6],3.49
same,PBM binding z-score,[7],0.336
same,PBM binding z-score,[8],4.66
same,PBM binding z-score,[9],0.723
same,PBM binding z-score,[10],4.39
TTACCCAGGTGAAAGGTCGTTGATGCACGCCTTG,PBM binding z-score,[1],3.16
same,PBM binding z-score,[2],5.28
same,PBM binding z-score,[3],1.04
same,PBM binding z-score,[4],0.584
same,PBM binding z-score,[5],2.1
same,PBM binding z-score,[6],3.69
same,PBM binding z-score,[7],0.742
same,PBM binding z-score,[8],4.9
same,PBM binding z-score,[9],-0.211
same,PBM binding z-score,[10],2.46
ACAGACAGGTGAGTGAAGGTAACTAAGCTGGACG,PBM binding z-score,[1],0.098
same,PBM binding z-score,[2],0.719
same,PBM binding z-score,[3],-0.328
same,PBM binding z-score,[4],-0.677
same,PBM binding z-score,[5],-0.864
same,PBM binding z-score,[6],-0.279
same,PBM binding z-score,[7],-0.0557
same,PBM binding z-score,[8],0.0664
same,PBM binding z-score,[9],0.112
same,PBM binding z-score,[10],0.425
CGTCAAAGTTCAACGTAACGTAACAGAAAGCAGC,PBM binding z-score,[1],0.266
same,PBM binding z-score,[2],1.76
same,PBM binding z-score,[3],0.727
same,PBM binding z-score,[4],1.04
same,PBM binding z-score,[5],2.48
same,PBM binding z-score,[6],4.4
same,PBM binding z-score,[7],2.41
same,PBM binding z-score,[8],3.07
same,PBM binding z-score,[9],1.3
same,PBM binding z-score,[10],5.18
TTACCAAGGTGAAAGGGCGTTGATGCACGCCTTG,PBM binding z-score,[1],1.85
same,PBM binding z-score,[2],3.87
same,PBM binding z-score,[3],0.557
same,PBM binding z-score,[4],0.204
same,PBM binding z-score,[5],0.404
same,PBM binding z-score,[6],1.14
same,PBM binding z-score,[7],-0.361
same,PBM binding z-score,[8],1.94
same,PBM binding z-score,[9],-0.167
same,PBM binding z-score,[10],1.88
GCTATTAGTTGAAAGGGCAGCCGAATGATTCTCG,PBM binding z-score,[1],0.343
same,PBM binding z-score,[2],0.268
same,PBM binding z-score,[3],-0.735
same,PBM binding z-score,[4],-0.14
same,PBM binding z-score,[5],0.871
same,PBM binding z-score,[6],0.09
same,PBM binding z-score,[7],0.28
same,PBM binding z-score,[8],0.515
same,PBM binding z-score,[9],0.871
same,PBM binding z-score,[10],1.78
ACAGACAGGTAAGTGAAGGTAACTCAGCTGGACG,PBM binding z-score,[1],-0.107
same,PBM binding z-score,[2],0.305
same,PBM binding z-score,[3],0.744
same,PBM binding z-score,[4],-0.0686
same,PBM binding z-score,[5],-0.111
same,PBM binding z-score,[6],-0.306
same,PBM binding z-score,[7],0.283
same,PBM binding z-score,[8],-0.575
same,PBM binding z-score,[9],0.213
same,PBM binding z-score,[10],0.109
CCTGCTAGGTCAATGGCCAGCTAAAGCAGCTCGC,PBM binding z-score,[1],4.15
same,PBM binding z-score,[2],3.04
same,PBM binding z-score,[3],-1.08
same,PBM binding z-score,[4],-1.25
same,PBM binding z-score,[5],0.733
same,PBM binding z-score,[6],0.566
same,PBM binding z-score,[7],-0.775
same,PBM binding z-score,[8],1.31
same,PBM binding z-score,[9],-0.563
same,PBM binding z-score,[10],3.73
GCTAGCGGGCCATTTGGGTCACTCAATGACGGGC,PBM binding z-score,[1],1.3
same,PBM binding z-score,[2],1.48
same,PBM binding z-score,[3],-0.871
same,PBM binding z-score,[4],-1.28
same,PBM binding z-score,[5],-0.0904
same,PBM binding z-score,[6],0.246
same,PBM binding z-score,[7],-0.44
same,PBM binding z-score,[8],0.906
same,PBM binding z-score,[9],-1.07
same,PBM binding z-score,[10],1.26
CCTTACGGGTCACTCCAGGATATAGCATCGGAGT,PBM binding z-score,[1],2.53
same,PBM binding z-score,[2],2.97
same,PBM binding z-score,[3],0.582
same,PBM binding z-score,[4],-0.0388
same,PBM binding z-score,[5],1.51
same,PBM binding z-score,[6],3.13
same,PBM binding z-score,[7],0.912
same,PBM binding z-score,[8],2.84
same,PBM binding z-score,[9],0.759
same,PBM binding z-score,[10],3.4
CAGCCTAGGTCAGGGCCGGTATAGGAGGAACGTT,PBM binding z-score,[1],0.942
same,PBM binding z-score,[2],1.52
same,PBM binding z-score,[3],-0.778
same,PBM binding z-score,[4],-1.19
same,PBM binding z-score,[5],0.324
same,PBM binding z-score,[6],0.229
same,PBM binding z-score,[7],-0.999
same,PBM binding z-score,[8],0.69
same,PBM binding z-score,[9],-0.753
same,PBM binding z-score,[10],3.33
GAGACTGGGGCATCAGCAGGTTACCATAACTTAA,PBM binding z-score,[1],4.76
same,PBM binding z-score,[2],4.68
same,PBM binding z-score,[3],0.663
same,PBM binding z-score,[4],0.792
same,PBM binding z-score,[5],0.579
same,PBM binding z-score,[6],0.391
same,PBM binding z-score,[7],0.295
same,PBM binding z-score,[8],0.706
same,PBM binding z-score,[9],-0.0469
same,PBM binding z-score,[10],1.09
CCTAGCAGGCCAGGGTTACTCAAGCATTTCGCTT,PBM binding z-score,[1],0.153
same,PBM binding z-score,[2],-0.137
same,PBM binding z-score,[3],-1.74
same,PBM binding z-score,[4],-1.06
same,PBM binding z-score,[5],-0.6
same,PBM binding z-score,[6],-0.139
same,PBM binding z-score,[7],-0.48
same,PBM binding z-score,[8],0.193
same,PBM binding z-score,[9],-0.665
same,PBM binding z-score,[10],0.303
AGTCAAAGTTCAGGACGAGGTAACGTAGAGCACG,PBM binding z-score,[1],0.103
same,PBM binding z-score,[2],2.2
same,PBM binding z-score,[3],0.482
same,PBM binding z-score,[4],0.536
same,PBM binding z-score,[5],1.57
same,PBM binding z-score,[6],2.79
same,PBM binding z-score,[7],0.943
same,PBM binding z-score,[8],2.87
same,PBM binding z-score,[9],0.443
same,PBM binding z-score,[10],4.25
CCTGCTAGCTCATGGTCAGCTAATCTACAGTATG,PBM binding z-score,[1],0.183
same,PBM binding z-score,[2],-0.609
same,PBM binding z-score,[3],-0.471
same,PBM binding z-score,[4],-0.109
same,PBM binding z-score,[5],-0.356
same,PBM binding z-score,[6],-0.641
same,PBM binding z-score,[7],-0.376
same,PBM binding z-score,[8],-0.681
same,PBM binding z-score,[9],-0.182
same,PBM binding z-score,[10],-0.0065
CAAGCTAGGTCACGAAAGGTCAAAGTCGAATGAC,PBM binding z-score,[1],5.1
same,PBM binding z-score,[2],6.14
same,PBM binding z-score,[3],2.17
same,PBM binding z-score,[4],-0.0947
same,PBM binding z-score,[5],7.93
same,PBM binding z-score,[6],7.36
same,PBM binding z-score,[7],3.04
same,PBM binding z-score,[8],7.85
same,PBM binding z-score,[9],4.08
same,PBM binding z-score,[10],5.61
